# According to ChEMBL document CHEMBL3988442, “University of Dundee, Small-Polar-MMV Screening Library” (2021):
# Among all 48,000 compounds or so, about 13,000 (27%) showed an effect of 50% or more. Some of the results follow.
# Test system: Wolbachia pipientis
# Assay: Anti-Wolbachia Cell-Based Screen
# Assay type: functional
# Parameters: scale not given: in the data most compounds retested in dose-response had high values
# Conditions: 5 µM
row,Compound,Percent Effect
1,CC1(C)CC(N(Cc2ccccc2)Cc2ncc[nH]2)CC(C)(C)N1.O=C(O)CC(O)(CC(=O)O)C(=O)O,109.1%
2,Cc1ncsc1CN1CC[C@](C)(O)[C@@H](Oc2cccc(F)c2)C1,111.6%
3,Cc1ccccc1OCC1CCCN(C(=O)CNC(=O)N(C)C)C1 (configuration not stated),1.963%
4,CC(C)c1noc(CCCC(=O)N2CCN(C)CC2c2ccccc2)n1 (configuration not stated),5.23%
5,CCNC(=O)N1CC[C@H]2CC(=O)N(CC(N)=O)CC[C@H]2C1,1.469%
6,COc1ccc2c(c1)OC1(CCN(Cc3ccc(C)cc3)CC1)CC2=O,104.7%
7,Cc1ncsc1CCN(C)C(=O)c1ccc(Cn2cnnn2)cc1,-0.04633%
8,Cl.Cn1cccc1C(=O)N1CCc2c(CNS(C)(=O)=O)cncc2C1,99.59%
9,Cc1cccc(COc2ccc(C(C)NC(=O)CNC(N)=O)cc2)c1 (configuration not stated),98.3%
10,Cc1cnn(CC(C)NCc2cc(=O)n3ccccc3n2)c1 (configuration not stated),4.155%
11,CN(Cc1cc(C2CC2)[nH]n1)C(=O)c1cnn2ccn(C)c12,92.15%
12,CNc1cc(C)nc(N2Cc3cnn(Cc4ccc(F)cc4)c3C2)n1,67.48%
13,Cn1ccc(C(=O)N2CCCC(CNS(C)(=O)=O)C2)cc1=O (configuration not stated),-3.744%
14,O=C(NC1CC1)c1cc(NC(=O)N2CCSCC2)ccc1Cl,-25.35%
15,CC(C)N1CCN(C(=O)C(C)n2cncn2)CC1 (configuration not stated),90.2%
16,CNc1cc(C)nc(C2COCCN2Cc2csc(C)n2)n1 (configuration not stated),118.8%
17,O=C(NC1(c2nnn(CCO)n2)CCCC1)c1ccccc1,-5.354%
18,CCOC1CCN(C(=O)NCc2ccc(C(=O)N(C)C(C)C)cc2)CC1,-14.18%
19,CN(C)C(=O)CN1CCO[C@H]2CN(Cc3ccoc3)C[C@H]21,95.5%
20,O=C(N1CCC(Oc2ccncc2)C1)C1(c2ccccc2F)CC1 (configuration not stated),-11.14%
21,O=C(c1ccc(N2CCCC2)nn1)N1CCc2ccccc21,13.46%
22,CC(CC(=O)N1CCC(c2nnc3n2CCC3)CC1)n1cccc1 (configuration not stated),-3.041%

row,Compound,Percent Effect
1,Cn1cc(CN2CC[C@@H]3[C@@H](CCC(=O)N3CC3CCNCC3)C2)cn1,-8.948%
2,CCc1ncc(C(=O)N2CCN(c3cnn(C)c(=O)c3)CC2)cn1,-4.796%
3,CCN1C(=O)CCC12CCN(S(=O)(=O)c1ccccc1)CC2,-5.531%
4,CCc1c(C)nc2n(c1=O)CC(C(=O)Nc1nc3c(s1)CCCC3)CS2 (configuration not stated),1.424%
5,COCCN1C[C@H]2CN(Cc3cccc(OC(F)(F)F)c3)CCN2C1=O,-4.744%
6,COc1ccc2c(c1)nc1n2[C@@H](CNCc2ncccc2C)COC1,-5.483%
7,Cn1ncc(N2CCN(Cc3ccc(S(C)(=O)=O)cc3)CC2)cc1=O,-9.751%
8,Cn1c(=O)oc2ccc(NC(=O)N3CCc4ccccc4C3)cc21,3.021%
9,O=C(Nc1cccc(N2CCCC2)c1)C1CCCN1c1nccs1 (configuration not stated),-13.09%
10,O=C(NC1CCS(=O)(=O)C1)c1ccc(SCc2cscn2)cc1 (configuration not stated),-5.861%
11,COc1ccc(C(=O)N(CCO)Cc2ccccc2)c(OC)n1,150.7%
12,CN(Cc1ccncc1)C1COC2(CCN(Cc3cccs3)CC2)C1.O=C(O)C(F)(F)F.O=C(O)C(F)(F)F.O=C(O)C(F)(F)F (configuration not stated),100.2%
13,COc1ccc(C(NC(=O)c2cccc[n+]2[O-])C2CC2)cc1 (configuration not stated),3.052%
14,CCN(Cc1cccc2c1OCO2)C(=O)Nc1ccccn1,122.5%
15,Brc1ccc(C2(NCc3noc(C4CC4)n3)CCC2)cc1,4.263%
16,CCc1nnc(CN2CCC3(CC2)Nc2ccccc2NC3=O)o1,8.139%
17,CCN(Cc1noc(CC(C)C)n1)Cc1ccccc1C(=O)O,3.594%
18,CC(C)C1CN(C(=O)c2cc(C3CC3)n[nH]2)CCC(=O)N1CC1CC1 (configuration not stated),29.09%
19,Cc1ccc(-n2nc(C)c3c2NC(=O)CC3c2cnc(N)s2)cc1 (configuration not stated),19.39%
20,O=C(c1cccnc1-n1cncn1)N1CCN(c2ccccc2)CC1,-6.157%
21,Cc1nccnc1N1CCC2(CCCN(C3CCOCC3)C2=O)C1 (configuration not stated),28.32%
22,Cc1ccn(CCC(=O)N2CCCC(Cc3cccnc3)C2)n1 (configuration not stated),122.4%

row,Compound,Percent Effect
1,Cc1ncc2c(n1)CN(C(C(N)=O)c1ccc(F)cc1)CC2 (configuration not stated),-2.692%
2,O=C(O)C(F)(F)F.O=C([C@@H]1CC[C@@H]2[C@@H](CCN2Cc2cccc(F)c2)O1)N1CCCCO1,-25.86%
3,COC[C@H]1CCCN1c1nccc(-c2cnn(-c3ccccc3C)c2)n1,94.7%
4,O=C1CC[C@H]2CN(c3ncc(F)cn3)CC[C@H]2N1CCc1ccccc1,-8.563%
5,Cn1cc(-c2cccc(CNC(=O)N3CCC[C@@H]3CO)c2)cn1,-23.52%
6,O=C(O)c1ccc(N2CCC(Oc3cccc(F)c3)CC2)nc1,7.42%
7,Cc1nc2c(c(NC(C)C)n1)CCN(C(=O)c1cc[nH]n1)CC2.O=C(O)C(F)(F)F,-4.947%
8,COC(=O)c1ccc(CNCc2ccn(C)n2)cc1,138.6%
9,O=C(c1ccco1)N(CC(F)(F)F)C1CCCOC1 (configuration not stated),-12.11%
10,Cc1noc([C@@H]2C[C@H](NC(=O)Nc3ccccc3)CN2C)n1,1.901%
11,COc1ccccc1OC1(C(=O)O)CCN(c2nccnc2C)CC1,-2.671%
12,Cc1cc(NC(=O)c2ccc(N3CCOCC3)cc2)[nH]n1,-12.35%
13,COCCOc1ncccc1C(=O)Nc1ccc(-n2cncn2)c(F)c1,-9.189%
14,CC(CNS(N)(=O)=O)Oc1cccc(Cl)c1 (configuration not stated),-1.116%
15,CCn1cc(S(=O)(=O)NC2CCCN(CCCc3ccccc3)C2)cn1 (configuration not stated),-6.071%
16,CC(C)(C)OC(=O)N1CC(CC(=O)NCc2ccnc(C3CC3)c2)C1,-29.57%
17,CC(C)c1nc(CN(C)C2CCN(CCn3cc(C#N)cn3)C2)no1 (configuration not stated),72.8%
18,CCN(CC)C(=O)Nc1cc2c(cc1SC)OCCO2,7.32%
19,CC(C)[C@]1(O)CN(C(=O)CNC(N)=O)C[C@H]1C,90.92%
20,Cc1cc(N2CCCCC2Cn2nc(C)cc2C)n2ncnc2n1 (configuration not stated),-7.962%
21,CCC1CN(C(=O)c2cccc(O)c2)CCC(=O)N1Cc1ccccc1 (configuration not stated),8.552%
22,CC(C)c1nn(C)c(N(C)C)c1CNCC(O)c1ccccc1 (configuration not stated),92.25%

row,Compound,Percent Effect
1,O=c1oc(-c2cccs2)nn1CC(O)c1ccc(F)cc1 (configuration not stated),-3.645%
2,Cc1ccc(-c2nc(CN3CCC(C(=O)N(C)C)CC3)cs2)o1,9.027%
3,CN(Cc1ccc(CCC(C)(C)O)cc1)Cc1cccc(O)c1,-7.089%
4,COC1CCCN(C(=O)NCCCF)C1 (configuration not stated),5.737%
5,CCOCCNC(=O)c1cccnc1N1CCCC1c1ccccn1 (configuration not stated),122.4%
6,CCCc1nnc(N2CCC(N3CCCCCC3)CC2)o1,12.1%
7,Cn1ccc(C(=O)N2CCN(c3ccccn3)CC2)cc1=O,94.46%
8,O=c1cc(N2CCCCC2)cnn1Cc1noc(C2CCCO2)n1 (configuration not stated),-0.8561%
9,CN(C)CC(=O)N1CCC2(CC1)COC(COc1ccccn1)C2.O=C(O)C(F)(F)F.O=C(O)C(F)(F)F (configuration not stated),11.11%
10,CN(C)CC1CN(Cc2cccc(C#N)c2)Cc2nccn2C1.O=C(O)C(F)(F)F.O=C(O)C(F)(F)F (configuration not stated),95.93%
11,CC(C#N)CSc1ccccc1NCC(=O)Nc1ccc(F)cc1 (configuration not stated),-2.506%
12,Cc1ccccc1C1(C(=O)N2CCCC(n3cncn3)C2)CC1 (configuration not stated),122.4%
13,CC(C)(C)c1cn2nc(N3CCCC3Cn3cncn3)sc2n1 (configuration not stated),-4.327%
14,COCCCC1CCCCN1Cc1cnn(C)c1C1CC1 (configuration not stated),18.85%
15,CN(Cc1cc(C2CC2)[nH]n1)C(=O)c1ccccc1C1CCNC1 (configuration not stated),6.983%
16,Cc1nc(-c2nc(C(=O)NC3CC3)c3ccccn23)cn1C(C)C,96.1%
17,O=C(CS(=O)(=O)Cc1ccccc1)NCc1ccccc1F,-49.77%
18,Cc1cc(C)c(CNC(=O)NCCNc2cnccn2)c(=O)[nH]1,6.343%
19,CCN1C(=O)C(c2ccccc2)CC12CCN(Cc1cccnc1)CC2.O=C(O)C(F)(F)F.O=C(O)C(F)(F)F (configuration not stated),-2.584%
20,CS(=O)(=O)CCCC(=O)Nc1cc(-c2cccc(F)c2F)n[nH]1,87.07%
21,CS(=O)(=O)c1snnc1C1CCN(Cc2cccc(O)c2)CC1,145.1%
22,Cc1cccc(CNC(=O)CC2CCN(Cc3ccccn3)CC2)n1,99.8%

row,Compound,Percent Effect
1,CCc1cnc(N2CCN(Cc3ccon3)CC2)s1,-1.549%
2,c1cnnc(N2CCCC2CNCc2nc(-c3ccsc3)no2)c1 (configuration not stated),0.4887%
3,CNC(=O)c1cccc(C2CNCCN2C(C)=O)c1 (configuration not stated),-19.14%
4,Cc1cc(C)c(CNC(=O)N2CCCC2C(N)=O)c(=O)[nH]1 (configuration not stated),4.239%
5,CN1CCN(c2ccc(NS(=O)(=O)c3ccc(Br)s3)cc2C(=O)O)CC1,107.3%
6,O=C(c1nc(-c2ccc3cc[nH]c3c2)no1)N1CCCC1,5.655%
7,Cc1[nH]nc(CCC(=O)N2CCc3ncnc(NCCO)c3CC2)c1C,77.14%
8,Cc1noc(NCc2cc(F)ccc2F)n1,5.671%
9,CSC1(CNC(=O)NC(C)c2ccc(F)cc2)CCOCC1 (configuration not stated),-5.884%
10,CS(=O)(=O)c1nccn1CCOc1ccc(F)cc1Cl,1.333%
11,COc1ccc(F)c(CN2CCCC(O)(CNCc3ccon3)C2=O)c1 (configuration not stated),-2.252%
12,Cc1cc2occ(CC(=O)N3CCC(O)(CN(C)C)C3)c2cc1Cl (configuration not stated),-55.74%
13,O=C(NCc1nnc2n1CCC2)NCC1(c2cccc(F)c2)CC1,112.3%
14,COCCCN1CCC(c2nc3c([nH]2)CC(C)(C)CNC3=O)C1 (configuration not stated),-5.99%
15,COc1c(C2CCCN2C(=O)c2ccc(Cl)o2)c(C)nn1C (configuration not stated),6.578%
16,CCc1nnc2n1CCN(CCS(=O)(=O)c1ccccc1)C2,5.511%
17,CCn1c(N)nc2cc(C(=O)NCCc3ccccc3C)cnc21,-8.06%
18,O=C(CN1CCCCC1Cn1cncn1)NC1CCN(C2CC2)CC1 (configuration not stated),-6.056%
19,O[C@@H]1C[C@@H](c2nc(-c3ccc(OC(F)(F)F)cc3)no2)N(CC2CC2)C1,9.042%
